This is a sample that favours compounds with a hit; in the whole collection about 10% have one here.
Six1-Eya2 blk: inhibitors of human Six1/Eya2 interaction; 360,000 tested, 0.56% active; activity change, % (concentration not given with the values); Q15475+O00167; AID 651725; AlphaScreen GST-Six1/His-Eya2 binding, biochemical; stronger effect = lower value; in the data active = activity change below about -65%; inconclusive = mostly about -30% to -63%; note: % is set by controls: 0 for no effect and ±100 for the full control effect
Target sequence (O00167 whole entry, looked up): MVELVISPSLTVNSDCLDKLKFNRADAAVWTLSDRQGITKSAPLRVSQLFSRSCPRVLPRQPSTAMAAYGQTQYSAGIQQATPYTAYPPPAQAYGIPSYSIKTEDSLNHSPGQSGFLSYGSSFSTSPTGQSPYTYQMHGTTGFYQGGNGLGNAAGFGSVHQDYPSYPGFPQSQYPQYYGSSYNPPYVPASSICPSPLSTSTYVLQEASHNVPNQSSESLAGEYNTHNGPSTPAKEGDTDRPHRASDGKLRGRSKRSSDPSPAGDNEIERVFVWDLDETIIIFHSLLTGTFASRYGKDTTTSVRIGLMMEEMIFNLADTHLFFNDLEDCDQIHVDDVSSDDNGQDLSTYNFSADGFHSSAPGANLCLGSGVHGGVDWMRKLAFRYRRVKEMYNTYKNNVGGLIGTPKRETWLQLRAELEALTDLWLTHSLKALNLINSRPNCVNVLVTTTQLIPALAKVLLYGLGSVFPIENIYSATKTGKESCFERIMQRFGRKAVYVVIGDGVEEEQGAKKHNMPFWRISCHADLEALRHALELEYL
Target sequence (Q15475 whole entry, looked up): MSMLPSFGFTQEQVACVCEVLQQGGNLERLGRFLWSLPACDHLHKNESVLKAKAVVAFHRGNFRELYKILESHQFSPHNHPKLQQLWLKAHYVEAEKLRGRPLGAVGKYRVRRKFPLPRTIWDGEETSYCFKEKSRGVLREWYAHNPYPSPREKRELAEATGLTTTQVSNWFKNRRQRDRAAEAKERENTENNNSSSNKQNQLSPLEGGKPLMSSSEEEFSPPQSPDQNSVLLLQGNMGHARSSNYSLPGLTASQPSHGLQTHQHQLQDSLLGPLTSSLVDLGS
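Homogeneous AlphaScreen proximity assay pairing GST-Six1 with His-tagged Eya2 (added as 5X mix: 250 nM and 500 nM) in 50 mM Tris pH 8.0, 300 mM NaCl, 1 mM TCEP. Glutathione donor and nickel acceptor beads; 1 h, 37 °C, dark.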
CtBP-E1A blk: CtBP/E1A binding inhibition; AlphaScreen GST-E1A/His-CtBP binding, 1536-well; stronger effect = lower value; activity change, % (test concentration not listed); 340,000 tested, 0.49% active; AID 651724; in the data active = activity change below about -65%; inconclusive = mostly about -30% to -63%; note: % is set by controls: 0 for no effect and ±100 for the full control effect
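AlphaScreen with 125 nM GST-E1A and 125 nM His-CtBP (5X stocks) in Tris pH 8.0, 300 mM NaCl, BSA, Tween 20, TCEP. Compounds preincubated 2 h at 37 deg C, then glutathione donor/nickel acceptor beads added for 1 h at 37 deg C in dark.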
HP1b binding inh: inhibitors of HP1-beta chromodomain binding to methylated histone tails | 390,000 tested, 0.56% active | Potency, µM (highest dose often 114 µM), without a hit: at the highest dose activity change, negative = inhibition, usual class: inhibitors | AlphaScreen HP1-beta / biotin-H3K9me3 peptide binding | AID 540317; note: potency is the fitted concentration of half-maximal effect; nearly all actives have a fitted effect of over 70% in size
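Compound inhibition of the preformed complex between 50 nM HP1-beta and 50 nM biotinylated H3K9me3 peptide was read by AlphaScreen. Buffer was PBS pH 7.4 with 0.01% Tween-20. Incubations ran 30 min at room temperature, with 10 ug/mL donor/acceptor beads.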
BAZ2B block: blocks human BAZ2B; AlphaScreen BAZ2B-H3K14Ac peptide displacement; Potency, µM (doses to about 114 µM), for inactives: at the highest dose activity change, negative = inhibition, most hits filed as inhibitors; 360,000 tested, 4.4% active; note: potency is the fitted concentration of half-maximal effect; % is set by controls: 0 for no effect and ±100 for the full control effect; nearly all actives have a fitted effect of over 60% in size
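AlphaScreen luminescence quantifies BAZ2B engagement of H3K14Ac peptide; the protein and biotinylated peptide are both at 50 nM final, buffer PBS pH 7.4 with 0.01% Tween-20, all steps at room temperature.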
JMJD2A Tudor: JMJD2A Tudor domain (human) inhibition; O75164; AlphaScreen JMJD2A-Tudor / H3K4me3 peptide binding; Potency, µM (series often up to 114 µM), without a hit: top-dose activity change, negative = inhibition, usual class: inhibitors; 390,000 tested, 4.4% active; AID 504339; note: potency is the fitted concentration of half-maximal effect; % is set by controls: 0 for no effect and ±100 for the full control effect; nearly all actives have a fitted effect of over 50% in size
G9a inh: G9a (human) methyltransferase inhibition | Q96KQ7 | G9a H3K9 monomethylation, AlphaScreen, 2 h | Potency, µM (titrated, usually from 102 µM), inactives show at the highest dose activity, negative = inhibition, actives largely listed as inhibitors | 350,000 tested, 8.8% active | AID 504332; note: potency is the fitted concentration of half-maximal effect; % is set by controls: 0 for no effect and ±100 for the full control effect; nearly all actives have a fitted effect of over 75% in size
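Chemiluminescent proximity detection of H3K9 monomethylation, read after 10 min bead incubation in the dark. Reaction: 20 nM G9a, 500 nM biotin-H3K9 peptide, 20 uM SAM cofactor, 2 h, room temperature, following 15 min enzyme-compound preincubation.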
Starred values were filed as active, the others as inactive; ? = inconclusive; nt = no result shown; ! = a repeat was not active; [ ] = remark or other dose. Unless noted, calls come from the whole dose curve; as a rule, active = well fitted inhibition curve with a large enough effect; inconclusive = small, poorly fitted or top-dose-only effect; inactive = no such curve, though single readings can be large or run the other way.

SMILES	Six1-Eya2 blk	CtBP-E1A blk	HP1b binding inh	BAZ2B block	JMJD2A Tudor	G9a inh
C=CCNC(=S)NNC(=O)CSc1nc2ccccc2s1	-8	-4	33%	-32%	-13%	28µM*
COc1ccc2c(c1)NC(c1cccnc1)=NC(c1ccc(F)cc1)=N2	nt	nt	17%	-32%	-20%	-18%[59 µM]
Cc1ccc(C2C(C#N)=C(N)Oc3n[nH]c(-c4ccccc4)c32)o1 (centres undefined)	-19	-21	?	?	16µM*	22µM*
O=c1cc(-c2ccccc2Cl)oc2ccc([N+](=O)[O-])c(O)c12	4	-27	12%	?	-36%	50µM*!
CCOc1ccc(NS(=O)(=O)c2ccc3[nH]cc(C(=O)N4CCCCCC4)c(=O)c3c2)cc1	nt	nt	36%	nt	-18%	-3%[59 µM]
CC1CCc2nc3ncn(CC(=O)Nc4cccc(C#N)c4)c(=O)c3cc2C1 (centres undefined)	nt	nt	23%[57 µM]	-19%	-2%	10%[59 µM]
CCCCOc1ccc(C(=O)NNC(=S)NC(=O)CC)cc1	-21	-6	39%	9%	?	20µM*
CCOc1ccc(C(=O)OCC(=O)N2CCOCC2)cc1OCC	12	3	-22%	5%	-15%	22%
CCc1ccc(-n2nc(CO)c(C(=O)NCc3cccs3)n2)cc1	nt	nt	38%	2%	6%	-2%[59 µM]
CC(C)(C)c1ccc(C(=O)NC(=S)Nc2sc3c(c2C#N)CCC3)cc1	-9	-6	?	-9%	?	?
S=c1[nH]cc(Cc2ccccc2)s1	0	-5	?	-32%	4µM*	1.8µM*
CCc1cccc(CC)c1NC(=O)CSc1nc2ccc(N3C(=O)C4C(C3=O)[C@H]3C=C[C@@H]4C3)cc2s1 (some centres undefined)	3	3	-15%	-35%	-19%	1.4µM*
Cc1ccc(-c2nnn(CC(=O)N(Cc3ccco3)C(C(=O)NC(C)(C)C)c3cccs3)n2)o1 (centres undefined)	-7	2	20%	?	-25%	13µM*
COc1ccc(N2CCN(C(C)C(=O)Nc3nnc(C)s3)CC2)cc1 (centres undefined)	10	9	-3%	-16%	?	56µM*
NS(=O)(=O)c1cccc(C(=O)NC2CCSc3ccccc32)c1 (centres undefined)	4	9	24%	-1%	-6%	?
Cc1oc(-c2cccc(Cl)c2)nc1CN1CCC(C(=O)NCc2ccc(F)cc2)CC1	nt	nt	23%	-15%	-18%	-3%[59 µM]
Cc1cc(C)n(-c2nc3ccccc3nc2Nc2cccc(C(=O)NCCc3ccccc3)c2)n1	nt	nt	28%	4%	-3%	-3%[59 µM]
Cc1cc(C)cc(NC(=O)CSc2nnc(CNC(=O)c3ccco3)o2)c1	6	6	14%[57 µM]	-18%	-17%	2%
O=C(O)c1ccc(N2C(=O)c3[nH]nc(-c4ccccc4)c3C2c2cccc(F)c2)cc1 (centres undefined)	nt	nt	35%	nt	-2%	10%[59 µM]
C/C(=N\NC(=O)Cc1c(F)cccc1Cl)c1cccnc1	0	4	58%	-2%	-13%	50µM*
Cc1cc(C)cc(N(C)S(=O)(=O)c2nnc(NC(=O)COc3ccc(C)c(C)c3)s2)c1	nt	nt	14%	-12%	-29%	-45%[59 µM]
COc1ccc(OC)c(-c2noc(N3CCN(c4cccc(C)c4C)CC3)n2)c1	nt	nt	24%	-15%	-28%	?
COc1ccc(OCC(=O)Nc2ccc3c(c2)nc(CCN2CCOCC2)n3C)cc1	1	-1	16%	0%	-20%	56µM*
O=C1c2ccccc2C(Nc2ccc3c(c2)OCCO3)N1Cc1ccccc1 (centres undefined)	-27	?	?	40µM*	40µM*	45µM*
Cc1ccc(/C=c2\sc3n(c2=O)CN(c2ccc(Br)cc2)CN=3)o1	-16	-4	-32%	-22%	-5%[11.4 µM]	8.9µM*
Cc1ccc(C(C)(C)C)c(OCCN2CCCC2)c1	-5	2	-15%	50µM*	4µM*	3.5µM*
Cn1cc(-c2cc3n(n2)CCC(=O)N3CC(=O)O)c2ccccc21	nt	nt	31%	-11%	-2%	3%[59 µM]

Screening data deposited in PubChem by National Center for Advancing Translational Sciences (NCATS).
